# Records with an inconclusive call do not appear. Values without a mark were called inactive. Active and inactive are the calls of the source. Calls follow the shape of the dose curve; as a rule, active = well fitted inhibition curve with a large enough effect; inconclusive = small, poorly fitted or top-dose-only effect; inactive = flat fitted curve, though single readings scatter.
# Target: Phospholipid hydroperoxide glutathione peroxidase GPX4 (Homo sapiens) (UniProt P36969)
# Assay: Primary qHTS Assay for Inhibitors of Recombinant Selenoprotein Glutathione Peroxidase 4 (GPX4) (AID 1845192); also: nearly all actives have a fitted effect of over 65% in size
# Conditions: recombinant GPX4, GR-coupled NADPH fluorescence, 15 min; series mostly up to 50 µM; activity change, negative = inhibition: at the top concentration
# In short: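 NADPH consumption followed by fluorescence at 340/450 nm, t=0 and after 15 min at room temperature. Reaction started with cumene hydroperoxide (0.5 mM final) after 30 min compound–GPX4 preincubation; final 200 nM GPX4, 100 nM GR, 1 mM GSH, 0.5 mM NADPH.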
# % is scaled to controls: 0 for no effect and ±100 for the full control effect.
# Phospholipid hydroperoxide glutathione peroxidase GPX4 (Homo sapiens), sequence (P36969 whole entry, looked up): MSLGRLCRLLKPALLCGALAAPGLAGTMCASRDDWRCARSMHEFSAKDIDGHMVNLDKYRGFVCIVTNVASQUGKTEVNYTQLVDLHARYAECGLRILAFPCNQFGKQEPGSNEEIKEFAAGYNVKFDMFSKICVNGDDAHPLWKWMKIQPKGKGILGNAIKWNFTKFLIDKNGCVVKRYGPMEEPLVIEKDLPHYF
SMILES,outcome,"activity change, negative = inhibition"
COC1CC(OC2CCC3(C)C(=CCC4C3CCC3(C)C(C(C)OC5OC(COC6OC(CO)C(O)C(O)C6O)C(O)C(O)C5O)CCC43O)C2)OC(C)C1OC1OC(C)C(O)C(OC)C1O (centres undefined),inactive [at 15.3 µM],
C[C@@]1(C(=O)O)CC[C@]2(C)CC[C@]3(C)C4=CC(=O)c5cc(O)c(O)cc5[C@]4(C)CC[C@@]3(C)[C@@H]2C1,,-1.18% [at 27.8 µM]
COC(=O)C12C(=O)C(C)(O)C(=O)C1(C)C(C)=CC1C34CCC(OC3=O)C(C)(CO)C4CCC12C (centres undefined),,-5.98% [at 27.8 µM]
CC(C)=C1CC[C@]23CO[C@H](C2)[C@@](O)(C(=O)O)CCC13 (some centres undefined),,-4.98%
COC1CC(OC2CCC3(C)C(CCC4C3CCC3(C)C(C5=CC(=O)OC5)C(OC(C)=O)CC43O)C2)OC(C)C1OC1OC(CO)C(O)C(O)C1O (centres undefined),,1.67% [at 15.3 µM]
COC1CC(=O)C23C(=O)NC(CC(C)C)C2C(C)=C(C)C(OO)C3/C=C(\C)CCC(O)C1O (centres undefined),inactive [at 27.8 µM],
COc1c(C(C)C)cc2c(c1O)[C@@]1(C(=O)O)CCCC(C)(C)C1CC2 (some centres undefined),,-17.5% [at 27.8 µM]
CC1C/C=C/C(O)C(O)CC/C=C/c2cc(O)cc(O)c2C(=O)O1 (centres undefined),,3.43% [at 27.8 µM]
C=CC(C)(O)CC/C=C(\C)C(=O)O[C@H]1[C@H](O)[C@@H](CO)O[C@@H](OC(=O)[C@]23CCC(C)(C)CC2C2=CCC4[C@@]5(C)CC[C@H](O[C@@H]6O[C@H](CO[C@@H]7OC[C@H](O)[C@H](O)[C@H]7O[C@@H]7OC[C@@H](O)[C@H](O)[C@H]7O)[C@@H](O)[C@H](O)[C@H]6O)C(C)(C)C5CC[C@@]4(C)[C@]2(C)CC3)[C@@H]1OC1OC(C)C(O[C@@H]2OC[C@@H](O)[C@H](O[C@@H]3OC[C@@H](O)[C@H](O)[C@H]3O)[C@H]2O)C(O)C1O (some centres undefined),,0.212% [at 9.73 µM]
COC1C(O)C(OC2CCC3(C=O)C(CCC4C3CCC3(C)C(C5=CC(=O)OC5)CCC43O)C2)OC(C)C1OC1OC(CO)C(O)C(O)C1O (centres undefined),,3.61% [at 15.3 µM]
COC1CC(O[C@H]2CC[C@@]3(C)C(=CCC4C3C(O)[C@@H](O)[C@]3(C)[C@@H](C(C)=O)CC[C@]43O)C2)OC(C)C1OC1CC(OC)C(OC2OC(C)C(O)C(O)C2O)C(C)O1 (some centres undefined),,-4.53% [at 15.3 µM]
CC(N)Cc1c[nH]c2ccccc12 (centres undefined),,6.69%
CC(C)(C)c1cc(C(C)(C)C)c2c(c1)C(O)(C(F)(F)F)C(=O)O2 (centres undefined),,-20.5%
CC[C@H]1CN2CC[C@H]1C[C@@H]2[C@@H](O)c1ccnc2ccc(OC)cc12,,-3.38% [at 27.8 µM]
C=C(C)[C@H]1O[C@H]2CC[C@@]3(C)[C@@](O)(CC[C@H]4[C@@H]5OC(C)(C)[C@H]6C[C@@H]7C(=C)Cc8c(Cl)cc9[nH]c(c5c9c8[C@@]76O)[C@@]43C)[C@]23O[C@@H]3[C@H]1O,,-21.5% [at 15.3 µM]
COC1C(O)C(C)OC(OC2C(CO)O[C@@H](O[C@@H]3CC4CCC5C(CC[C@]6(C)[C@@H](C7=CC(=O)OC7)CC[C@]56O)[C@@]4(C)[C@H](O)C3)C(O)C2O)C1O (some centres undefined),,1.2% [at 15.3 µM]
CCc1[nH]c2ccc(OC)cc2c1CCN(C)C,,6.92%
CCC1NC(=O)C2C(Cl)C(Cl)CN2C(=O)C(C(C)O)NC(=O)CC(c2ccccc2)NC(=O)C(CO)NC1=O (centres undefined),,-7.3% [at 15.3 µM]
CC(=O)OC1CC(O)C2(C)C(CC(OC(C)=O)C3(C)C2CCC2(C)C(c4ccoc4)C(=O)C4OC423)C1(C)C (centres undefined),,-12.6% [at 27.8 µM]
CN1CCCC1CCOC(c1cc2nccc(C(=O)O)c2[nH]1)c1ccccc1Cl (centres undefined),,0.97%

SMILES,outcome,"activity change, negative = inhibition"
Cc1c(Cl)cccc1S(=O)(=O)Nc1nc(CC(=O)N2CCN(C)CC2)cs1,,1.74%
CC(=O)OC1CC(O)C(C)(C)C2CC(OC(C)=O)C3(C)C(CCC4(C)C(c5ccoc5)C(=O)C5OC543)C12C (centres undefined),,-0.681% [at 27.8 µM]
COC1=CC(=O)O[C@@H](CCc2ccccc2)C1,,0.246%
CC1=C2C[C@H]3[C@@H](CC=C4C[C@@H](O)CC[C@@]43C)[C@@H]2CC[C@]12O[C@@H]1C[C@H](C)CN[C@H]1[C@H]2C,,7.88%
CC(C)(O)[C@H]1O[C@H]2CC[C@@]3(C)[C@@](O)(CC[C@H]4Cc5c([nH]c6ccccc56)[C@@]43C)C2=CC1=O,,-14.7% [at 27.8 µM]
OCCCCC#Cc1cncc(OC[C@@H]2CCN2)c1,,17.5%
C[C@]12CC[C@@H](O)C[C@H]1CC[C@@H]1[C@@H]2CC[C@]2(C)C(=O)CC[C@@H]12,,-1.34%
CC(=O)OC12C(O)C(C)C3(O)C4C=C(C)C(=O)C4CC(CO)=CC3C1C2(C)C (centres undefined),,-0.556% [at 27.8 µM]
COc1ccccc1CN[C@H]1C2CCN(CC2)[C@H]1C(c1ccccc1)c1ccccc1,,8.55%
CCCCCCn1c(=O)c(C(=O)Nc2ccc(C(=O)OCCC)cc2)c(O)c2ccccc21,,18.5% [at 9.73 µM]
COC1=CC(=O)O[C@@H](/C=C/c2ccccc2)C1,,-1.69%
CCCN1CCO[C@H]2c3cc(O)ccc3OC[C@@H]21,inactive,
COc1cc(C(=O)O[C@H]2[C@@H]3C=CO[C@@H](O[C@@H]4O[C@H](CO)[C@@H](O)[C@H](O)[C@H]4O)[C@@H]3[C@@]3(CO)O[C@@H]23)ccc1O,inactive [at 27.8 µM],
CCN1C[C@]2(COC)[C@H](O)C[C@H](OC)[C@]34[C@@H]5C[C@]6(O)[C@H](OC(=O)c7ccccc7)[C@@H]5[C@@](O)([C@H]([C@H](OC)[C@H]23)[C@@H]14)[C@@H](O)[C@@H]6OC,,-1.99% [at 27.8 µM]
C[C@H](NC(=O)Cc1cc(F)cc(F)c1)C(=O)N[C@@H]1N=C(c2ccccc2)c2ccccc2N(C)C1=O,,8.91%
C1=C2CCCN[C@H]2[C@@H]2C[C@H]1[C@H]1CCCCN1C2,,3.97%
C[C@@H]1C(=O)O[C@H]2[C@H](O)[C@@]34[C@@H]5OC(=O)[C@@]3(O[C@@H]3OC(=O)[C@@H](O)[C@@]34[C@H](C(C)(C)C)[C@H]5O)[C@@]12O,,1.95% [at 27.8 µM]
COC(=O)C1(C)CCC(O)C2(C)c3cc(O)c(C(C)C)cc3C(O)C(OC(C)=O)C12 (centres undefined),,-5.1% [at 27.8 µM]
CN1C(=O)c2ccccc2NC(=O)[C@]12O[C@@H]2c1ccccc1,,-12%
